PubChem BioAssay (NCATS)
Where “and” joins values, the source holds several entries; their conditions need not be identical. Equal values may be shown once. Records with an inconclusive call do not appear. Calls of active or inactive are those of the source. Unless noted, calls come from the whole dose curve; as a rule, active = well fitted curve in either direction with a large enough effect (not every such curve was filed as active); inconclusive = small, poorly fitted or top-dose-only effect, or another doubt; inactive = flat fitted curve, though single readings scatter.

Tests used:
[1] = AP1 Signaling Pathway (AID 357); settings: ME-180 AP-1-bla reporter, EGF-induced, beta-lactamase ratio, 5 h; note: % is set by controls: 0 for no effect and ±100 for the full control effect
Outline: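 ME-180 cells with beta-lactamase reporter under AP-1 response element, stimulated with EC50 EGF; compounds tested in titration series, 5 h at 37 °C. CCF4 substrate added 2.5 h at room temperature; 460/530 nm emission ratio gave %activity and AC50.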

[2] = NFAT Signaling Pathway (AID 444); settings: Jurkat NFAT-bla M1, carbachol, beta-lactamase ratio, 5 h;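 note: carbachol stimulus at about its EC50 of 1 µM final; % is set by controls: 0 for no effect and ±100 for the full control effect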
Outline: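 Jurkat cells with NFAT-driven β-lactamase reporter and co-expressed M1 receptor, stimulated with carbachol (final 1 uM, ~EC50), compound titration, 5 h at 37 °C. CCF4 loaded 1 h at RT; 460/530 nm ratio gave %activity and AC50.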

[3] = Stat Signaling Pathway (AID 446);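 note: ME-180 cervical cancer cells given 40 pM IL-6 alongside compound; SIE-controlled beta-lactamase reporter measured as 460/530 nm FRET emission ratio; % is set by controls: 0 for no effect and ±100 for the full control effect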
Outline: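 Reporter line: ME-180 cervical carcinoma, SIE-beta-lactamase. Treatment: compound with 40 pM IL-6, 5 hrs, 37 C, in low-serum OPTI-MEM with 10 mM HEPES pH 7.3. Detection: 460/530 nm fluorescence.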

[4] = target: Glucocorticoid receptor (Homo sapiens) (UniProt P04150); assay: GR-GFP Redistribution (AID 450;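 active = compounds whose dose series gives a full or clear partial fitted curve of increased nuclear translocation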; note: potency is the fitted concentration of half-maximal effect); settings: U2OS GR-GFP nuclear translocation, laser cytometry, 2 h
Glucocorticoid receptor (Homo sapiens), sequence (P04150 whole entry, looked up, the tested form may be a part): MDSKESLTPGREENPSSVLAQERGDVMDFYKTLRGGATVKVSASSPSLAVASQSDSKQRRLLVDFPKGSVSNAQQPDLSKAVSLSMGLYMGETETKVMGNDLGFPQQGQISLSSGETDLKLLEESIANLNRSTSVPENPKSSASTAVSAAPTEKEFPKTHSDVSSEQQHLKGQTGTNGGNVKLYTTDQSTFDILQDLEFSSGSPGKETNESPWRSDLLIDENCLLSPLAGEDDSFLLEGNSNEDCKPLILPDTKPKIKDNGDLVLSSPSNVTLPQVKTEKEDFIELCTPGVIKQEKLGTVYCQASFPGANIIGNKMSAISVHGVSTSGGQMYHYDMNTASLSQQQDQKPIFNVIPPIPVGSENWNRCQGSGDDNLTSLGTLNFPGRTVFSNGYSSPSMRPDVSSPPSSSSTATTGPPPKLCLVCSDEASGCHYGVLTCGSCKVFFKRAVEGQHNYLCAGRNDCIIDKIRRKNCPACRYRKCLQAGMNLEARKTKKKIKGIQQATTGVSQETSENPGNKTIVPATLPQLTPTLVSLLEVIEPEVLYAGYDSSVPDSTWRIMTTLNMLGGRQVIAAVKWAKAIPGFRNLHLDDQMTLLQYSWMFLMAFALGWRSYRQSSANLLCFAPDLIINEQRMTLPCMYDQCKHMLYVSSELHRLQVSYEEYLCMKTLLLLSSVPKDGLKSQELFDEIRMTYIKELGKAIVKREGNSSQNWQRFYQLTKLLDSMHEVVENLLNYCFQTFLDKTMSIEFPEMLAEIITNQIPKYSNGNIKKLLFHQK

[5] = target: Glucocorticoid receptor (Homo sapiens) (UniProt P04150); assay: GR-EFC Redistribution (AID 451; calls by dose curve; note: potency is the fitted concentration of half-maximal effect); settings: CHO-K1 GR-EFC translocation, beta-gal luminescence, 2 h
Outline: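 CHO-K1 cells expressing nuclear EA and GR-ED fragments of b-gal; compounds titrated up to 46 uM final, 2 h at 37 C. GR nuclear translocation read as complemented b-gal luminescence after 1 h RT detection.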

[6] = target: Mitogen-activated protein kinase 10 (Mus musculus) (UniProt Q61831); assay: JNK3 AlphaScreen Assay (AID 530);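 note: kinase came from lysate of stimulated human HepG2 cells; signal reports phosphorylation of biotinylated GST-cJun 1-79 at Ser73 with 10 µM ATP; % is set by controls: 0 for no effect and ±100 for the full control effect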
Outline: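 Pre-activated (IL-1β/TNFα) JNK3 in HepG2 lysates phosphorylates biotin-GST-cJun(1-79), 10 uM ATP; anti-phospho-cJun(Ser73) AlphaScreen read at room temperature, pH 7.6 Tris buffer. Compounds pre-incubated 15 min as titrations.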

[7] = at 17.2 µM (top of the series) unless noted

CN1CCCN(C(c2ccccc2)c2ccc(Cl)cc2)CC1 (configuration not stated)
active: activity change, negative = inhibition ([2]; at 17.2 µM (top of the series)) -95.8% | Potency [4] 6.11 µM
inactive: activity change, negative = inhibition [1, 7] 14.9% | outcome [3]

O=C1NC(c2cccc([N+](=O)[O-])c2)=CCN1c1ccccc1O
inactive: activity change, negative = inhibition [1, 7] -12.2% [at 38 µM] | activity change, negative = inhibition ([2]; at 38 µM (top of the series)) 4.96% | outcome [3] | Potency [4] > 46 µM | Potency [5] > 46 µM | outcome [6]

CCCC(=O)O[C@]1(C(=O)CCl)[C@@H](C)C[C@H]2[C@@H]3CCC4=CC(=O)C=C[C@]4(C)[C@@]3(F)C(=O)C[C@@]21C
active: Potency [4] < 5.9e-06 µM
inactive: activity change, negative = inhibition [1, 7] 2.19% | outcome [3]

CC1(C)O[C@@H]2C[C@H]3[C@@H]4CCC5=CC(=O)C=C[C@]5(C)[C@@]4(F)[C@@H](O)C[C@]3(C)[C@]2(C(=O)CO)O1
inactive: activity change, negative = inhibition [1, 7] 4.43% | outcome [3]
active: Potency [4] 0.00313 µM

Cc1ncc(CO)c(CO)c1O
inactive: activity change, negative = inhibition [1, 7] -2.02% | outcome [3] | outcome [6]

COc1ccccc1N1CCN(CCN2C(=O)CC3(CCCC3)CC2=O)CC1
inactive: activity change, negative = inhibition [1, 7] -25.1% [at 38 µM] | activity change, negative = inhibition ([2]; at 38 µM (top of the series)) -25.7% | outcome [3] | Potency [4] > 46 µM | Potency [5] > 46 µM | outcome [6]

C[C@]12CCC(=O)C=C1CC[C@@H]1[C@@H]2[C@@H](O)C[C@@]2(C)[C@H]1CC[C@]2(O)C(=O)COC(=O)CCC(=O)O
active: Potency [4] 44.2 nM and 599 nM
inactive: activity change, negative = inhibition [1, 7] -1.32% and 11.9% | activity change, negative = inhibition ([2]; at 17.2 µM (top of the series)) 10.9% | outcome [3]

O=C(O)c1ccccc1S
inactive: activity change, negative = inhibition [1, 7] -3.14% | activity change, negative = inhibition ([2]; at 17.2 µM (top of the series)) 24.8% | outcome [3] | Potency [4] > 20.6 µM

CC(=O)OCC[N+](C)(C)C
active: activity change, negative = inhibition ([2]; at 17.2 µM (top of the series)) 122% [activator]
inactive: activity change, negative = inhibition [1, 7] -2.55% | outcome [3] | Potency [4] > 20.6 µM

NC(N)=NCCCCN=C(N)N
inactive: activity change, negative = inhibition ([1]; at 17.2 µM (top of the series)) 10.4% | activity change, negative = inhibition ([1]; at 38 µM (top of the series)) -0.239% | activity change, negative = inhibition ([2]; at 17.2 µM (top of the series)) 8.46% | activity change, negative = inhibition ([2]; at 38 µM (top of the series)) -22% | outcome [3] | Potency [4] > 46 µM and > 20.6 µM | Potency [5] > 46 µM and > 20.6 µM | outcome [6]

CC(=O)[C@@]1(O)CC[C@H]2[C@@H]3C[C@H](C)C4=CC(=O)CC[C@]4(C)[C@H]3CC[C@@]21C
inactive: activity change, negative = inhibition [1, 7] 16% | activity change, negative = inhibition ([2]; at 17.2 µM (top of the series)) 19.2% | outcome [3]
active: Potency [4] 0.00082 µM

OCCOCCN1CCN(C(c2ccccc2)c2ccc(Cl)cc2)CC1 (configuration not stated)
inactive: activity change, negative = inhibition [1, 7] 3.37% | outcome [3]

CC1(C)O[C@@H]2C[C@H]3[C@@H]4C[C@H](F)C5=CC(=O)C=C[C@]5(C)[C@@]4(F)[C@@H](O)C[C@]3(C)[C@]2(C(=O)CO)O1
active: Potency [4] 0.000728 µM
inactive: activity change, negative = inhibition [1, 7] -7.62% | activity change, negative = inhibition ([2]; at 17.2 µM (top of the series)) 22.4% | outcome [3]

CN(C)c1cc2c(Nc3ccc4c(cnn4Cc4ccccc4)c3)ncnc2cn1
active: activity change, negative = inhibition [1, 7] -107% [at 38 µM]
inactive: Potency [4] > 46 µM | Potency [5] > 46 µM | outcome [6]

CC(=O)Nc1c(I)c(NC(C)=O)c(I)c(C(=O)O)c1I
inactive: activity change, negative = inhibition [1, 7] -1.8% | activity change, negative = inhibition ([2]; at 17.2 µM (top of the series)) -7.63% | outcome [3] | Potency [4] > 20.6 µM

CCCCCC(=O)O[C@]1(C(C)=O)CC[C@H]2[C@@H]3CCC4=CC(=O)CC[C@]4(C)[C@H]3CC[C@@]21C
active: Potency [4] 0.00527 µM
inactive: activity change, negative = inhibition [1, 7] -2.44% | outcome [3]

CN(C(=O)C(Cl)Cl)c1ccc(OC(=O)c2ccco2)cc1
inactive: activity change, negative = inhibition [1, 7] 4.41% and 1.4% | activity change, negative = inhibition ([2]; at 17.2 µM (top of the series)) 3.31% and -29.1% | outcome [3] | Potency [4] > 20.6 µM | Potency [5] > 20.6 µM | outcome [6]

Brc1ccc([C@H]2CN3CCSC3=N2)cc1
inactive: activity change, negative = inhibition [1, 7] 10.4% [at 38 µM] | activity change, negative = inhibition ([2]; at 38 µM (top of the series)) -10.1% | outcome [3] | Potency [4] > 46 µM | Potency [5] > 46 µM | outcome [6]

C[N+](C)(C)CCO
inactive: activity change, negative = inhibition [1, 7] 0.911% [at 38 µM] | activity change, negative = inhibition ([2]; at 38 µM (top of the series)) 2.35% | outcome [3] | outcome [6]

OC(CCCN1CCCCC1)(c1ccccc1)c1ccccc1
inactive: activity change, negative = inhibition [1, 7] 26.6% | outcome [3] | outcome [6]

CCOC(=O)NNc1nncc2ccccc12
inactive: activity change, negative = inhibition [1, 7] -6.72% | activity change, negative = inhibition ([2]; at 17.2 µM (top of the series)) 1.79% | outcome [3] | Potency [4] > 20.6 µM | Potency [5] > 20.6 µM | outcome [6]

C[C@H]1C[C@@H]2[C@H]([C@@H](O)C[C@@]3(C)[C@H]2CC[C@]3(O)C(=O)CO)[C@@]2(C)C=CC(=O)C=C12
inactive: activity change, negative = inhibition [1, 7] 4.57% | activity change, negative = inhibition ([2]; at 17.2 µM (top of the series)) 17.5% | outcome [3]

CC(NCCC(c1ccccc1)c1ccccc1)c1ccccc1 (configuration not stated)
inactive: activity change, negative = inhibition [1, 7] 12.2% | outcome [3] | Potency [4] > 20.6 µM
